Assay [1] concerns Vero E6 infected with SARS-CoV-2. The assay is described as follows: morphology score (similarity to uninfected cells); higher = more like uninfected cells. The following applies: 24 h.
Assay [2] shares this test system. Description: SARS-CoV-2 infection rate relative to infected DMSO; higher = more infection, active = 60 or less. The settings on record: 24 h.

Turning to `NCCCC[C@H](NC(=O)[C@@H](Cc1cc(Br)c(O)c(Br)c1)NC(=O)N1CCC(N2Cc3ccccc3NC2=O)CC1)C(=O)N1CCN(c2ccncc2)CC1` (10 µM), the morphology score in assay [1] was determined as 0.0352. Also, the SARS-CoV-2 infection rate in assay [2] is 110% (inactive).
The corresponding values for `COc1cccc(NC(=O)/C=C/c2ccc(Cl)cc2)c1` (10 µM) are -0.0484 and 99.5% (inactive).
As for `C[C@@H](c1nc(-c2ccc(C#N)cc2)cs1)[C@](O)(Cn1cncn1)c1cc(F)ccc1F` [isavuconazole] (10 µM), the morphology score in assay [1] is -0.116. For the same molecule, in assay [2], the SARS-CoV-2 infection rate is 113% (inactive).
The corresponding values for `COc1c(C)cnc(Cn2cc(C#CCC(C)(C)O)c3c(Cl)nc(N)nc32)c1C` (10 µM) are 0.181 and 110% (inactive).
The corresponding values for `O=C(c1ccc(F)cc1)C1CCN(CCn2c(=O)[nH]c3ccccc3c2=O)CC1` [ketanserin] (10 µM) are 0.144 and 106% (inactive).

Source of the values: the supplement of paper PMC13380429.
